Screening data deposited in PubChem by National Center for Advancing Translational Sciences (NCATS).
AMA1-RON2 inh: disrupts binding of P. falciparum AMA1 to RON2. AlphaScreen AMA1-biotinylated RON2 peptide binding. Potency, µM (doses to about 58.2 µM), for inactives: at the highest dose activity change, negative = inhibition, most hits filed as inhibitors. 0.2% of 360,000 active;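 note: 0% = vehicle wells and -100% = peptide control; nearly all actives have a fitted effect of over 45% in size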
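AMA1 (3D7) with his tag at 25 nM final met compounds first, then biotinylated RON2 peptide at 25 nM; detection used donor plus acceptor beads, 10 µg/mL apiece, read by AlphaScreen after 30 min at room temperature.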
SARS PLP yeast: SARS-CoV PLP inhibition in yeast; S. cerevisiae expressing SARS-CoV PLpro, growth rescue; Potency, µM (doses to about 32.9 µM), for inactives: at the highest dose activity, positive = growth rescue, usual class: activators; 0.19% of 330,000 active; AID 485353; calls by dose curve; note: 0% is about no effect; nearly all actives have a fitted effect of over 55% in size
HCV inhibitor: blocks hepatitis C virus; Potency, µM (top dose mostly 41.8 µM), for inactives: at the top dose activity change, negative = inhibition, actives largely listed as inhibitors; AID 651820; 3.4% of 340,000 active; Huh7.5.1 HCVcc-Cre infection, luciferase reporter, 44 h; note: % is set by controls: 0 for no effect and ±100 for the full control effect
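Luciferase read-out (15 sec integration) after a 15 min room-temperature substrate step quantifies HCVcc-Cre infection. Cells, 1,000 per well, had compound added 4 h post-plating, then virus at ~0.5 moi, and were cultured 44 h.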
Pf growth 48h: P. falciparum growth inhibition at 48 hours (one generation); P. falciparum luciferase growth in erythrocytes, 48 h; Potency, µM (series often up to 28.7 µM), for the others: top-dose activity change, negative = inhibition, hits mostly inhibitors; 5.9% of 310,000 active; note: % is set by controls: 0 for no effect and ±100 for the full control effect
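Here the parasites carry a stable luciferase gene and grow inside erythrocytes in Albumax-based RPMI medium with compound for one erythrocytic cycle. Activity is scored as loss of luminescent signal.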
NS1 function inh: inhibitors of influenza NS1 protein function. AID 2326. 0.4% of 270,000 active. Potency, µM (series often up to 46.1 µM), without a hit: at the top dose activity, positive = more growth; calls by dose curve; note: actives are rising curves; nearly all actives have a fitted effect of over 50% in size
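Growth recovery, yeast-based: influenza A NS1 expressed in S. cerevisiae causes slow growth, and suppressors are detected by OD600. The parent strain without NS1 is used as positive control.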
Pf growth 96h: P. falciparum growth inhibition at 96 hour, primary screen for plastid delayed-death inhibitors | 6.9% of 320,000 active | P. falciparum luciferase reporter growth, 96 h | Potency, µM (highest dose often 28.7 µM), without a hit: top-dose activity change, negative = inhibition, usual class: inhibitors; note: % is set by controls: 0 for no effect and ±100 for the full control effect
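P. falciparum expressing integrated firefly luciferase grown in erythrocytes (2% hematocrit, 0.05% parasitemia final) with compounds for 96 hours at 37 C, 5% CO2. Growth inhibition read as loss of luminescence after adding luciferase detection reagent.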
* = called active by the depositor; ? = inconclusive; / = not tested or not shown; [ ] = another dose, or the depositor's remark. Most compounds without a hit are left out; they make up all but 12% or so of the library. Unless noted, calls come from the whole dose curve; as a rule, active = well fitted curve in the direction sought with a large enough effect; inconclusive = small, poorly fitted or top-dose-only effect, or another doubt; inactive = no such curve, though single readings can be large; an effect the other way counts as inactive or inconclusive. Potency is the fitted concentration of half-maximal effect.

SMILES | AMA1-RON2 inh | SARS PLP yeast | HCV inhibitor | Pf growth 48h | NS1 function inh | Pf growth 96h
Cc1ccc(NC(=O)c2ccc(CSc3ccccn3)cc2)c(O)c1 | 0% | -1% | ? | 1.5µM* | -4% | 3.7µM*
COc1ccc(/C=N/N(CCC(=O)NC(C)(C)C)C2=NS(=O)(=O)c3ccccc32)cc1 | -2% | -1% | -21% | 6.6µM* | -4% | 42%
O=C(NCc1nnc(SCC(=O)N2CCC(Cc3ccccc3)CC2)o1)c1ccccc1F | -5% | -1% | ? | 9% | -10% | 13µM*
CCN(CC)C(=O)C1CCCN(c2ccc([N+](=O)[O-])cc2[N+](=O)[O-])C1 (stereo unspecified) | 0% | 0% | -15% | -5% | -1% | 3%
CC(=O)N/C(=C\c1ccccc1)C(=O)OCC(=O)NC1CCS(=O)(=O)C1 (stereo unspecified) | -2% | 5% | 12% | 13% | / | -9%
Cc1nc(-c2ccc([N+](=O)[O-])cc2)sc1C(=O)O | -15% | 0% | 12% | 95% | 6% | -7%
CC(C)(C)C(=O)Nc1ccc(C(=O)NNC(=O)Cc2ccccc2)cc1 | 11% | 7% | 7% | 21% | -10% | 2.9µM*
CCOc1ccc(C(=O)C(C)OC(=O)CN2C(=O)NC(C)(C)C2=O)cc1 (stereo unspecified) | 21% | 0% | -16% | ? | / | 6%
CCSc1nnc(-c2cccnc2)n1-c1ccc(Cl)c(C)c1 | -14% | 10% | 9% | / | 4% | 12µM*
C/C(=N\Nc1ccccc1)c1c(O)n(-c2ccccc2)c(=O)[nH]c1=O | -2% | 0% | 14% | 10% | 4% | ?
Cc1ccc(C(=O)Nc2ccccc2N2CCCCC2)o1 | -13% | -1% | ? | 2% | -48% | 3%
CCn1c2ccccc2c2cc(/C=N/n3c(C)nnc3C)ccc21 | -5% | -28% | 3.5µM* | -5% | -50% | /
O=C(CN1C(=O)/C(=C2/SC(=S)N(CCS(=O)(=O)O)C2=O)c2ccccc21)Nc1cccc(Br)c1 | -25% | 0% | 16% | / | / | /
O=C(NC(=S)Nc1cccnc1Cl)c1ccc(F)cc1 | 28% | -2% | ? | 124% | -18% | 17%
O=C(NCc1ccccc1)c1cc[n+](CC(=O)c2cccs2)cc1 | -3% | 0% | -13% | 3% | 9% | 114%
CC(C)Oc1ccccc1/C=N/Nc1ccccc1[N+](=O)[O-] | 7.1µM* | -11% | ? | ? | -12% | 8.3µM*
CCOc1ccccc1C(=O)NC(C)c1ccc(-n2ccnc2)cc1 (stereo unspecified) | 4% | 0% | ? | ? | 1% | 8.3µM*
O=C1CNC(=O)/C(=C\c2ccccc2)N1 | 1% | 0% | 12% | 13% | 6% | 31%
CCCN1C(=O)c2cc(C(=O)Nc3ccccc3OC)ccc2C1Nc1ccccc1OC (stereo unspecified) | 3% | 0% | 11µM* | 10µM* | 0% | ?
COc1ccc(C2C(C#N)=C(N)Oc3c2ccc2cccnc32)cc1OC (stereo unspecified) | 27% | 9% | -17% | ? | 10% | ?
O=C(O/N=C1\CCS(=O)(=O)c2sccc21)c1c(F)cccc1F | ? | 0% | -5% | 37% | 6% | 63%
Cc1c(C#N)c(=O)c(-[n+]2ccccc2)c([S-])n1-c1ccc(Cl)cc1 | 16% | -1% | 2% | 11% | 4% | 2%
Cc1cccc2cc(C(c3nnnn3Cc3ccccc3)N3CCN(C)CC3)c(=O)[nH]c12 (stereo unspecified) | 5% | -1% | 10% | -25% | -2% | ?
O=C(NCc1ccccc1)c1cnsn1 | 38% | 0% | 15% | -15% | -2% | 1.3µM*
CCC1(C)Cc2c(sc3nc(SC)nc(NCCN(C)C)c23)CO1 (stereo unspecified) | -3% | 1% | ? | ? | 1% | 3.7µM*
SMILES | AMA1-RON2 inh | SARS PLP yeast | HCV inhibitor | Pf growth 48h | NS1 function inh | Pf growth 96h
COc1ccc(-c2nnn(CC(=O)N(Cc3cccs3)C(C)C(=O)NC3CCCC3)n2)cc1OC (stereo unspecified) | -14% | 14% | -24% | ? | -7% | ?
COc1ccc(NC(=O)c2c(NC(=O)CCC(=O)O)sc3c2CCCCC3)cc1 | -7% | 0% | 13% | -2% | 4% | 4%
Cc1ccc(S(=O)(=O)Nc2cc(=O)[nH]c(SCC(=O)Nc3cccc(C)c3)n2)cc1 | -12% | -4% | -4% | 1.9µM* | -1% | -1%
Cc1ccc(C(=O)c2cnc3cc4c(cc3c2S(=O)(=O)c2ccccc2)OCCO4)cc1 | -9%[11.6 µM] | -8% | -7% | 3.3µM* | ? | ?
C=CCNC(=S)/N=c1/ccccn1CC | 4% | -2% | 25% | 6% | -4% | -3%
CCOc1cc(OCC)c(C(C)=O)cc1OCC | -6% | 3% | 15% | 97% | / | ?
O=S(=O)(Nc1ccccn1)c1ccc(C2CCCCC2)cc1 | ? | -3% | 9% | -6% | -8%[9.22 µM] | 9.3µM*
C1=CC2c3ccccc3NC(c3ccncc3)C2C1 (stereo unspecified) | -16% | 0% | -35% | ? | ? | 13µM*
CCNC(=O)C(=O)N/N=C/c1cc([N+](=O)[O-])ccc1O | -14% | -2% | 11% | ? | / | 10µM*
CCOC(=O)c1sc2ncn(/N=C/c3ccccn3)c(=O)c2c1C | / | 20% | / | 10% | 11% | 6.6µM*
Cc1cccc(C)c1NC(=O)CN(CC(=O)O)CC(=O)O | / | / | / | -3% | / | -4%
Cc1ccc(S(=O)(=O)Nc2cc(=O)[nH]c(SCC(=O)Nc3ccccc3Cl)n2)cc1 | -9% | 0% | -20% | -7% | 11% | 23%[5.75 µM]
COc1ccc(COCC(O)CN(Cc2ccco2)Cc2ccccc2O)cc1 (stereo unspecified) | -5% | 0% | 15% | 8.3µM* | -6% | 4.7µM*
Nc1ccccc1-n1c(=O)n(Cc2ccccc2F)c(=O)c2[nH]cnc21 | 0% | 0% | 15% | -17% | -2% | 1%
O=C(c1cc(COc2cccc(C(F)(F)F)c2)on1)N1CCC(Oc2cccnc2)CC1 | -8% | ? | 11µM* | -15% | -56% | 54%
CCN(CC)C(=O)CCCc1c[nH]c2ccccc12 | -3% | -1% | -7% | 0% | -7% | 0%
Nn1c(-c2cccs2)nc2sc3c(c2c1=O)CCCC3 | 37% | -13% | ? | 240% | -9% | 270%
COc1ccc([N+](=O)[O-])cc1N(CC(=O)NCC1CCCO1)S(C)(=O)=O (stereo unspecified) | -2% | 1% | 8% | 5% | 4% | 21%
